PubChem BioAssay
Calls of active or inactive are those of the source.

Assays:
[1] = optical density shifts of acrAB sulA E. coli – strain DRC41, OD650, 48 h, E. coli filamentation inducer project, primary screen (AID 1152); settings: higher = more signal, called active from +8 up or from −8 down;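 also: E. coli MC1000 strain DRC41 lacking acrAB efflux pump and sulA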
[2] = probe aLefty1 binding on compound microarray – biochemical, small-molecule microarray, 635/667 nm fluorescence, primary screen (AID 1153); settings: higher = more signal;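 also: score merges spot fluorescence with signal-to-noise ratio from the scanned slide images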
[3] = plasmodial surface anion channel blockers, osmotic lysis – cell-based, P. falciparum Indochina, OD700, 1 h, primary screen (AID 1154); settings: P. falciparum Indochina infected RBC osmotic lysis, higher = more signal, called active from +8 up or from −8 down
[4] = plasmodial surface anion channel blockers, osmotic lysis – cell-based, P. falciparum Indochina, OD700, 2 h, primary screen (AID 1155);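 also: lysis reports solute entry through the parasite surface anion channel PSAC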; settings: P. falciparum Indochina infected erythrocytes, higher = more signal, called active from +8 up or from −8 down
[5] = changes in parasitized red cell lysis, either direction – P. falciparum Indochina, OD700, 3 h, PSAC antagonist project, primary screen (AID 1156); settings: P. falciparum-infected erythrocytes, osmotic lysis, higher = more signal, called active from +8 up or from −8 down
[6] = plasmodial surface anion channel blockers, osmotic lysis – cell-based, P. falciparum Indochina, OD700, 18 h, primary screen (AID 1157); settings: P. falciparum Indochina infected erythrocytes, osmotic lysis OD700, 18 h; higher = more signal, called active from +8 up or from −8 down
[7] = S6 kinase pathway phospho-S6 level changes – cell-based, A549, cytoblot, luminescence, serum-stimulated, primary screen (AID 1158); settings: 5 h, higher = more signal;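 also: serum-stimulated A549 lung adenocarcinoma cells; signal is phosphorylated S6 detected by cytoblot immunostaining with HRP secondary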
[8] = molecular target: NADPH oxidase 2 (Homo sapiens) (UniProt P04839); assay: compounds shifting NOX2 Amplex Red fluorescence – cell-based, HEK293-NOX2, PMA-stimulated, NOX inhibitor project, primary screen (AID 1159); settings: 45 min, higher = more signal, called active from +8 up or from −8 down; also: test concentration not given here
NADPH oxidase 2 (Homo sapiens), sequence (P04839 whole entry, looked up): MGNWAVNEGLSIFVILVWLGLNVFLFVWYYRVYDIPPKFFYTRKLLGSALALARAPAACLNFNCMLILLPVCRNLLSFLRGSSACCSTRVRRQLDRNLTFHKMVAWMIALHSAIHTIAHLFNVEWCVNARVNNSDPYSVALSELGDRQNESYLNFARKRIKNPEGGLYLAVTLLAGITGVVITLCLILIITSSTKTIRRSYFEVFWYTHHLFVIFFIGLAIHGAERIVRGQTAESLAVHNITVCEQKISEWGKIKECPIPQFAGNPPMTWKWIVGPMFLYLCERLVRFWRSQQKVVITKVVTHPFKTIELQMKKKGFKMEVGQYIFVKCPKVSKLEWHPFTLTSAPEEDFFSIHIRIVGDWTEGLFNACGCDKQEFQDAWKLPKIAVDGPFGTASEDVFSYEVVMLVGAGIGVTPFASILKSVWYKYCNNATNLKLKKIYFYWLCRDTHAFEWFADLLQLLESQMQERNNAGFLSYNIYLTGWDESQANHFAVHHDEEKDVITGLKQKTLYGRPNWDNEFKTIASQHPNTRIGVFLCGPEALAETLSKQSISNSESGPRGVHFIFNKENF

[9] = molecular target: NADPH oxidase 4 (Homo sapiens) (UniProt Q9NPH5); assay: compounds shifting NOX4 Amplex Red fluorescence – cell-based, HEK293-NOX4, tetracycline-induced, NOX inhibitor project, primary screen (AID 1160); settings: HEK293-NOX4, Amplex Red H2O2 fluorescence, 45 min; higher = more signal, called active from +8 up or from −8 down
NADPH oxidase 4 (Homo sapiens), sequence (Q9NPH5 whole entry, looked up): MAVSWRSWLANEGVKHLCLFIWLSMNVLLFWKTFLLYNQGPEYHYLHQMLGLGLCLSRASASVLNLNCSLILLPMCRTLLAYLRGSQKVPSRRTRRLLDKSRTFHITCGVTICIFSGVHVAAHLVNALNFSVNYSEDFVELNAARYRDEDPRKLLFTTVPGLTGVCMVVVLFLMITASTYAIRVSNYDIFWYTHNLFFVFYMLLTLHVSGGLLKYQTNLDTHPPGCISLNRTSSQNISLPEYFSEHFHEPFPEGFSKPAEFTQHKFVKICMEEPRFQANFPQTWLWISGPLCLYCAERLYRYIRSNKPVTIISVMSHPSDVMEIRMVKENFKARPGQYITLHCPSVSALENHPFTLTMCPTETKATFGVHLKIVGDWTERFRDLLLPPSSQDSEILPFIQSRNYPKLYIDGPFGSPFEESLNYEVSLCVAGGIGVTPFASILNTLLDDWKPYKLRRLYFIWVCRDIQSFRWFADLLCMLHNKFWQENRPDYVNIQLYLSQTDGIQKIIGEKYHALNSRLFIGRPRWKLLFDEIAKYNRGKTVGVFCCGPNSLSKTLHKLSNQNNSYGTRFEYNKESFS

[10] = molecular target: NADPH oxidase 5 (Homo sapiens) (UniProt Q96PH1); assay: compounds shifting NOX5 Amplex Red fluorescence – cell-based, HEK293-NOX5, NOX inhibitor project, primary screen (AID 1161); settings: HEK293-NOX5, ionomycin, 45 min, higher = more signal
NADPH oxidase 5 (Homo sapiens), sequence (Q96PH1 whole entry, looked up): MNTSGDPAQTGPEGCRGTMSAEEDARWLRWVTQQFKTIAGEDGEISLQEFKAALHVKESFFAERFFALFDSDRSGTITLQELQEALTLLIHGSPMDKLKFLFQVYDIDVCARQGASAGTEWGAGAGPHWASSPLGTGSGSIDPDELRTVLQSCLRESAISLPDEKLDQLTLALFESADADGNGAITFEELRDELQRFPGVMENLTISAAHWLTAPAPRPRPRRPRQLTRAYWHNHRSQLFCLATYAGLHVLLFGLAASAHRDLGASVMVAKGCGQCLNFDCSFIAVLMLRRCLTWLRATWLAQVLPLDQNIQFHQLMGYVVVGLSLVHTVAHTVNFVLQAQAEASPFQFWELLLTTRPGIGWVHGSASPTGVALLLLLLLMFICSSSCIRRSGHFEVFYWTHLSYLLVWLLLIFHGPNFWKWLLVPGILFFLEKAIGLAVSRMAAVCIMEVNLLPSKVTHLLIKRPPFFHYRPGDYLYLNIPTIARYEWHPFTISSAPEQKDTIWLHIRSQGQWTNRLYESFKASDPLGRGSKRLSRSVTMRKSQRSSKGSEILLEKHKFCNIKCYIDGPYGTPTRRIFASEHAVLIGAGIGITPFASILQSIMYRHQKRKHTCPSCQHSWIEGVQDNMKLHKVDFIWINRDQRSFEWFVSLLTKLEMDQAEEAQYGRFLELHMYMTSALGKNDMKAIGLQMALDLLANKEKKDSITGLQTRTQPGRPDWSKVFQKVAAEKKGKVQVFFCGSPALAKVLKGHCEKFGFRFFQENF

[11] = compound effects on lung adenocarcinoma cell viability – A549, calcein-AM fluorescence, 48 h, basal, profiling panel (AID 1162); settings: higher = more signal; also: test concentration not given here
[12] = compound effects on differentiated 3T3-L1 adipocyte viability – cell-based, 3T3-L1 adipocytes, calcein-AM fluorescence, 48 h, basal, profiling panel (AID 1163); settings: 3T3-L1 adipocytes viability, higher = more signal; also: test concentration not given here
[13] = compound effects on hepatocellular carcinoma cell viability – HepG2, calcein-AM fluorescence, 48 h, basal, profiling panel (AID 1164); settings: higher = more signal; also: test concentration not given here
[14] = compound effects on multiple myeloma cell viability – MM1S, calcein-AM fluorescence, 48 h, basal, profiling panel (AID 1165); settings: higher = more signal;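 also: viability of MM1S multiple myeloma cells under basal unstimulated conditions; test concentration not given here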
[15] = calcein-AM signal in unstimulated myeloma cells – cell-based, calcein-AM fluorescence, 48 h, PK04 Diversity Set, profiling panel (AID 1166); settings: RPMI8226 myeloma viability, higher = more signal;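 also: cells grown under basal conditions without added stimulus; test concentration not given here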
[16] = JC-1 mitochondrial signal, unstimulated HepG2 cells – cell-based, JC-1 fluorescence, 24 h, 100 nL compound, profiling panel (AID 1167); settings: HepG2 mitochondrial potential, higher = more signal; also: test concentration not given here
[17] = JC-1 mitochondrial signal, unstimulated adipocytes – cell-based, JC-1 fluorescence, 3T3-L1 adipocytes, 24 h, 100 nL compound, profiling panel (AID 1168); settings: JC-1 mitochondrial fluorescence, higher = more signal, called active from +8 up or from −8 down; also: test concentration not given here
[18] = JC-1 mitochondrial signal, unstimulated myeloma cells – cell-based, JC-1 fluorescence, RPMI8226, 24 h, 100 nL compound, profiling panel (AID 1169); settings: JC-1 mitochondrial potential fluorescence, higher = more signal; also: test concentration not given here
[19] = JC-1 mitochondrial signal, unstimulated MM1S myeloma – cell-based, JC-1 fluorescence, 24 h, 100 nL compound, profiling panel (AID 1170); settings: MM1S mitochondrial potential, higher = more signal; also: test concentration not given here
[20] = resazurin metabolic signal in A549 cells – cell-based, resazurin fluorescence, 24 h, PK04 Diversity Set, profiling panel (AID 1171); settings: A549 viability, higher = more signal, called active from +8 up or from −8 down; also: test concentration not given here

Compound	z-score [1]	composite z-score [2]	z-score [3]	z-score [4]	z-score [5]	z-score [6]	z-score [7]	z-score [8]	z-score [9]	z-score [10]	z-score [11]	z-score [12]	z-score [13]	z-score [14]	z-score [15]	z-score [16]	z-score [17]	z-score [18]	z-score [19]	z-score [20]
CC(C)N1CC=CC23O[C@@H]4C=CCCOC(=O)C4[C@H]2C(=O)N(CCCCCO)[C@@H]3C1=O (stereo not given in full)	0.952 (inactive)	-0.0186	1.42 (inactive)	0.261 (inactive)	2.21 (inactive)	0.455 (inactive)	1.35	1.42 (inactive)	0.356 (inactive)	1.48	-0.211	-0.288	1.28	1.57	1.7	0.77	1.19 (inactive)	0.0326	-1.08	0.846 (inactive)
CCc1cccc(NC(=O)O[C@H]2[C@H](OC(=O)Nc3ccc4c(c3)OCO4)[C@H](OC(=O)Nc3ccc4c(c3)OCO4)[C@@H](OC)O[C@@H]2CO)c1	-0.128 (inactive)	0.349	18.2 (active)	2.63 (inactive)	1.73 (inactive)	1.18 (inactive)	0.921	-3.43 (inactive)	-1.11 (inactive)	-1.65	-1.45	1.16	-1.35	-2.42	-2.17	-1.56	0.248 (inactive)	-1.15	-1.18	-2.33 (inactive)
CC(C)C[C@@H]1NC(=O)[C@@H]2C[C@H](C(=O)NCCCC[N+](C)(C)C)[C@H](c3ccc(O)cc3)N2C1=O	-0.04 (inactive)	-0.0145	1.32 (inactive)	0.281 (inactive)	-0.0501 (inactive)	0.449 (inactive)	0.145	-2.33 (inactive)	-1.4 (inactive)	-2.19	0.127	-0.302	-0.698	-0.104	-0.427	-0.65	-0.341 (inactive)	0.496	-0.548	-1.18 (inactive)
C=CCC(OC(C)=O)[C@@H]1[C@@H](N(Cc2ccc(-c3cccc(C(F)(F)F)c3)o2)C(=O)Cc2ccc(OC)cc2)c2cc(OCCCO)ccc2N1C(=O)c1ccc2ccccc2n1 (stereo not given in full)	-0.797 (inactive)	-0.0046	0.83 (inactive)	0.74 (inactive)	0.959 (inactive)	0.289 (inactive)	0.342	-0.236 (inactive)	-1.23 (inactive)	-1.45	-0.0093	0.341	0.279	-1.2	-2.3	2.12	0.253 (inactive)	-0.616	1.42	-1.25 (inactive)
CN(C)C(=O)[C@]1(Cc2ccccc2)N=C(c2ccc(OCCCO)cc2)O[C@@H]1c1ccccc1	-0.855 (inactive)	-0.13	28.8 (active)	23.9 (active)	-0.0356 (inactive)	2.51 (inactive)	-0.0744	0.945 (inactive)	-0.372 (inactive)	-1.73	-0.092	-0.577	0.846	-0.864	-1	0.0944	0.193 (inactive)	-1.11	-0.192	0.747 (inactive)
CCCCC(O)C1C=CC2C(=O)N(C)C(=O)C2N1Nc1ccccc1 (stereo not given)	-1.37 (inactive)	0.165	-0.242 (inactive)	0.735 (inactive)	0.243 (inactive)	1.17 (inactive)	-1.35	-1.32 (inactive)	-3.48 (inactive)	-2.72	-0.961	-1.89	-0.595	-1.29	-0.419	-1.73	0.64 (inactive)	-0.16	0.402	-0.98 (inactive)
COCC1=C([C@H](O)CCc2ccccc2)[C@H](CO)n2c(=O)n(-c3ccccc3)c(=O)n2C1	3.47 (inactive)	-0.409	2.67 (inactive)	-0.913 (inactive)	-0.618 (inactive)	-1.61 (inactive)	1.72	-0.638 (inactive)	-2.05 (inactive)	-0.659	0.119	0.102	0.925	0.572	-0.221	-0.835	-0.596 (inactive)	-0.309	-1.37	-0.619 (inactive)
COC(=O)[C@@]1(Cc2ccc(OC)cc2)[C@H]2c3cc(C(=O)N(C)C)n(Cc4ccsc4Br)c3C[C@H]2CN1C(=O)c1ccccc1	-0.218 (inactive)	0.456	4.25 (inactive)	1.16 (inactive)	0.57 (inactive)	0.814 (inactive)	-0.87	0.555 (inactive)	0.536 (inactive)	0.316	-0.299	0.157	0.205	-0.859	-0.51	2.25	0.171 (inactive)	-0.484	-0.468	0.141 (inactive)
COCCOC(=O)N1C(=O)[C@@]2(c3cc(C#Cc4ccc(OC)cc4)ccc31)[C@H](c1ccc(OCCO)cc1)N1[C@H](c3ccccc3)[C@H](c3ccccc3)OC(=O)[C@H]1[C@@H]2C(=O)N1CCCCCCC1	0.543 (inactive)	2.74	2 (inactive)	0.481 (inactive)	0.306 (inactive)	0.0489 (inactive)	1.59	0.928 (inactive)	0.274 (inactive)	1.19	0.571	1.96	0.856	-0.0692	0.81	-0.16	-2.31 (inactive)	-0.684	-1	-0.436 (inactive)
CN1C(=O)C2C(C1=O)C1C=C(c3ccc(CO)cc3)C2C(c2cccs2)N1C (stereo not given)	0.894 (inactive)	0.186	3.57 (inactive)	1.29 (inactive)	1.43 (inactive)	0.699 (inactive)	-0.105	0.158 (inactive)	-1.96 (inactive)	-0.45	-0.0148	0.338	0.186	-0.88	-0.996	0.398	-0.42 (inactive)	-0.492	0.172	-0.173 (inactive)
C=CCC(OC(C)=O)[C@@H]1[C@@H](N(Cc2cccc3ccccc23)C(=O)c2ccc(-c3ccccc3)cc2)c2cc(OCCCO)ccc2N1C(=O)c1ccc2ccccc2n1 (stereo not given in full)	-0.688 (inactive)	0.123	0.0025 (inactive)	-0.232 (inactive)	-0.44 (inactive)	-0.0821 (inactive)	1.14	-0.0242 (inactive)	1.04 (inactive)	1.48	-0.421	0.587	0.589	-0.848	-0.842	1.08	-0.12 (inactive)	0.61	-0.0192	0.701 (inactive)
NC(=O)NCC#Cc1ccc2c(c1)[C@]1(C(=O)N2)[C@H](C(=O)N2CCCCCCC2)[C@H]2C(=O)O[C@H](c3ccccc3)[C@H](c3ccccc3)N2[C@@H]1c1ccc(O)cc1	-0.504 (inactive)	2.3	-0.268 (inactive)	-0.0915 (inactive)	-0.117 (inactive)	-0.0064 (inactive)	-0.602	1.67 (inactive)	0.541 (inactive)	1.15	-0.491	-0.542	-0.0358	-0.499	-0.193	-1.98	-0.35 (inactive)	-0.981	0.0512	-0.0116 (inactive)
C=CCC(OC(C)=O)[C@@H]1[C@@H](N(Cc2cc3ccccc3o2)C(=O)Cc2ccc(OC)cc2)c2cc(OCCCO)ccc2N1C(=O)Cc1ccc(OC)cc1 (stereo not given in full)	-0.759 (inactive)	0.0091	2.19 (inactive)	0.297 (inactive)	1.23 (inactive)	0.336 (inactive)	-0.0725	-0.685 (inactive)	-0.727 (inactive)	-2.19	0.3	1.71	0.128	0.708	-1.74	2.14	-0.184 (inactive)	-0.566	0.799	-0.914 (inactive)
C=C(CCCC)C(=O)CC[C@H](OC(=O)c1cccnc1)c1ccc(CO)o1	-0.348 (inactive)	0.3	2.21 (inactive)	0.101 (inactive)	0.217 (inactive)	0.038 (inactive)	-0.253	1.25 (inactive)	0.532 (inactive)	-0.454	-0.489	-0.175	0.0768	0.187	-0.0395	-1.48	-0.572 (inactive)	-0.577	-0.283	-0.0291 (inactive)
CC(C)[C@@H](C(=O)O)n1cc(-c2ccccc2)nn1	-1.08 (inactive)	0.241	0.354 (inactive)	0.217 (inactive)	-0.406 (inactive)	0.0394 (inactive)	-0.299	-0.7 (inactive)	0.521 (inactive)	-0.167	-0.633	-0.582	-0.354	-0.117	-0.887	-1.36	-1.2 (inactive)	0.00787	0.00093	-0.423 (inactive)
CC(C)C[C@H]1NC(=O)[C@H](Cc2ccccc2)NC(=O)[C@@]23C(=O)N[C@@H](Cc4ccccc4)C2[C@H](C)[C@@]2(C)O[C@H]2C3/C=C/C/C=C\CNC1=O (stereo not given in full)	-1 (inactive)	-0.145	0.133 (inactive)	-0.209 (inactive)	0.0708 (inactive)	-0.308 (inactive)	-0.129	1.05 (inactive)	0.819 (inactive)	-1.37	-0.0322	0.13	-1.04	-0.356	-0.718	-1.07	0.0338 (inactive)	0.478	0.704	0.395 (inactive)
CO[C@H]1O[C@H](CO)[C@@H](OC(=O)Nc2ccccc2)[C@@H]2OC(=O)[C@H](Cc3ccccc3)C/C=C/C[C@@H](Cc3ccccc3)C(=O)O[C@@H]12	0.863 (inactive)	0.302	10.1 (active)	0.342 (inactive)	-1.91 (inactive)	-0.681 (inactive)	1.31	-3.35 (inactive)	-0.599 (inactive)	-1.57	-0.152	0.385	0.358	-1.22	-2.46	-0.928	0.799 (inactive)	-0.865	-1.45	-2.94 (inactive)
